Our source for the Potency and outcome values is PubChem BioAssay (Tox21).

Structures are written as SMILES. Values without a mark were called inactive. Records with an inconclusive call do not appear. Calls of active or inactive are those of the source. Unless noted, the call rests on the fitted dose curve.

Assay [1] is described as follows: Nuclear factor erythroid 2-related factor 2/antioxidant responsive element (Nrf2/ARE) small molecule agonists: qHTS cell viability counter screen in human keratinocytes (AID 1919968; active means well fitted curve in the direction sought with a large enough effect in the repeat runs; an effect the other way counts as inactive or inconclusive; further: nearly all actives have a fitted effect of over 55% in size). Put shortly: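 Parallel cytotoxicity read: KeratinoSens HaCaT cells, compound treatment 23 h, viability by CellTiter-Fluor fluorescence 1 h post-reagent.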
The nature of assay [2]: Nuclear factor erythroid 2-related factor 2/antioxidant responsive element (Nrf2/ARE) small molecule agonists: luciferase reporter gene qHTS assay in human keratinocytes (AID 1919969). Further: nearly all actives have a fitted effect of over 35% in size. Further: potency means the concentration at half of the fitted maximal effect.
Assay [3] addresses Gonadotropin-releasing hormone receptor (Homo sapiens) (UniProt P30968). The assay is described as follows: Human gonadotropin-releasing hormone receptor (GnRHR) small molecule agonists, calcium flux assay in GnRHR-HEK293 cells (AID 1920063). Further: nearly all actives have a fitted effect of over 35% in size. Put shortly: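 Calcium flux, agonist mode, human GnRHR stably integrated in HEK293; dye 1 h at 37 C before compound; Ex/Em=480/540 kinetic read, 3 min; 15 concentrations, triplicate.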

Assay [4] has as its target KiSS-1 receptor (Homo sapiens) (UniProt Q969F8). The assay is described as follows: Human kisspeptin (KISS1R) small molecule agonists, calcium flux assay in KISS1R-HEK293 cells (AID 1920064; active means well fitted curve in the direction sought with a large enough effect in the repeat runs; an effect the other way counts as inactive or inconclusive). Put shortly:
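Triplicate 15-concentration series were applied to dye-loaded human KISS1R HEK293 cells, and agonist-evoked calcium fluorescence was captured for 3 min.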

Assay [5] can be described thus: G protein-coupled receptor (GPCR) small molecule agonists, calcium flux assay: HEK293 wild type cell line counter screen (AID 1920065). The method, boiled down:
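Non-specific calcium responders were flagged by adding DMSO-dissolved compounds to dye-loaded cells and reading 480/540 nm fluorescence each second for 3 min; ATP served as positive control.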

Assay [6] is described as follows: p53 small molecule agonists, cell-based qHTS assay with human liver microsomes (AID 1963577).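 Further: p53 response element beta-lactamase reporter cells with liver microsomes plus NADPH.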 Put shortly: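 Metabolically competent format: test substances, human liver microsomes and NADPH (both 0.5 mg/mL final) incubated with p53RE-bla cells 16 h at 37 C. Beta-lactamase reporter signal then quantified by fluorescence.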
Assay [7] can be described thus: p53 small molecule agonists, cell-based qHTS assay with rat liver microsomes (AID 1963578). Put shortly: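 Each plate received p53RE-bla cells, then compound, then rat liver microsomes and NADPH (both 0.5 mg/mL final). Plates were held 16 h at 37 C, and beta-lactamase activity was detected with LiveBLAzer over 2 h.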
Assay [8] can be described thus: p53 small molecule agonists, cell-based qHTS assay with human liver microsomes: qHTS cell viability counter screen (AID 1963579). Further: nearly all actives have a fitted effect of over 45% in size. Put shortly:
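Tox21 library compounds, delivered from DMSO stocks, were tested on p53RE-bla cells together with 0.5 mg/mL human liver microsomes and 0.5 mg/mL NADPH (final) over 16 h at 37 C; CellTiter-Glo luminescence served as the cytotoxicity measure.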

A short description of assay [9]: p53 small molecule agonists, cell-based qHTS assay with rat liver microsomes: qHTS cell viability counter screen (AID 1963580). Further: nearly all actives have a fitted effect of over 45% in size. The method, boiled down: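 Cytotoxicity counter screen: intracellular ATP read by CellTiter-Glo luminescence in the p53 reporter wells. HCT-116 p53RE-bla cells were treated for 16 h at 37 C alongside rat liver microsomes and NADPH, each 0.5 mg/mL final.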

Assay [10] is described as follows: p53 small molecule agonists, cell-based qHTS assay: qHTS cell viability counter screen (AID 1963581). Further: nearly all actives have a fitted effect of over 45% in size. Put shortly: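 Multiplexed with the reporter read, a CellTiter-Glo step (30 min, room temperature) gauges ATP-based viability of HCT-116 p53RE-bla cells after 16 h compound incubation at 37 C.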
Assay [11] deals with 5-hydroxytryptamine receptor 2A (Homo sapiens) (UniProt P28223). The assay is described as follows: 5-hydroxytryptamine receptor 2A (HTR2A) small molecule antagonists, cell-based qHTS assay (AID 1963586). Further: nearly all actives have a fitted effect of over 45% in size. Further: potency means the concentration at half of the fitted maximal effect. Put shortly: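 CHO cells stably expressing human HTR2A were plated for 18 h at 37 C, then loaded with calcium dye for 1 h. Compounds were preincubated 5 min at room temperature before DOI (4 nM solution) was added. Kinetic fluorescence was read for 3 min.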

Assay [12] has the same target. Description: 5-hydroxytryptamine receptor 2A (HTR2A) small molecule agonists, cell-based qHTS assay (AID 1963587). Further: nearly all actives have a fitted effect of over 30% in size. Put shortly:
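Kinetic calcium-flux fluorescence (2 min, 1 sec intervals) after compound addition in agonist mode. HTR2A-CHO cells were cultured 18 h, then dye-loaded 1 h at 37 C.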

Assay [13] has as its target Muscarinic acetylcholine receptor M1 (Homo sapiens) (UniProt P11229). Description: Cholinergic receptor muscarinic 1 (CHRM1) small molecule agonists, cell-based qHTS assay (AID 1963589). Further: nearly all actives have a fitted effect of over 35% in size. The method, boiled down:
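qHTS, 15-point titration, 3 independent runs: compounds pin-transferred onto dye-loaded CHRM1-CHO cells (human M1), calcium fluorescence followed every second to detect agonism.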

A short description of assay [14]: cAMP Responsive Elements (CRE) small molecule antagonists, cell-based qHTS assay (AID 1963591; active means well fitted inhibition curve with a large enough effect in the signal ratio in the repeat runs, not every such curve was filed as active; the % refers to the signal ratio). Put shortly: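 Fluorescence intensity from cleaved LiveBLAzer B/G substrate (2 h, room temperature) quantified CRE-bla activity in HEK 293T cells exposed 3 h to compound with 0.25 uM final NKH477.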
Assay [15] deals with Beta-2 adrenergic receptor (Homo sapiens) (UniProt P07550). Description: Adrenergic beta2 receptor (ADRB2) small molecule antagonists, cell-based qHTS assay (AID 1963592). Further: series mostly up to about 92 µM; nearly all actives have a fitted effect of over 50% in size. The method, boiled down: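 Assay format: CHO-ADRB2 cells, 18-20hr seeding at 37C/5% CO2, then compound plus 1nM isoproterenol agonist mix for 0.5hr RT. Homogeneous time-resolved fluorescence cAMP detection after 1hr, expressed as 665/615 nm ratio.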

Assay [16] deals with D(2) dopamine receptor (Homo sapiens) (UniProt P14416). Description: Dopamine D2 receptor (DRD2) small molecule agonists, cell-based qHTS assay (AID 1963594). Further: nearly all actives have a fitted effect of over 35% in size. Put shortly:
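cAMP accumulation in DRD2-HEK293 cells measured by HTRF after 1 h detection; compounds added 10 min before NKH477 (200nM […]) forskolin-analogue stimulation, 30 min at room temperature, with Ro20-1724 present at 0.1 mM final.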

Assay [17] has the same target. The assay is described as follows: Dopamine D2 receptor (DRD2) small molecule antagonists, cell-based qHTS assay (AID 1963595; active means well fitted inhibition curve with a large enough effect in the signal ratio in the repeat runs, with a control signal flat; the % refers to the signal ratio). The method, boiled down:
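Antagonism was scored as restored cAMP in HEK293-DRD2 cells. These cells were stimulated with 200 nM NKH477 and 12 nM quinpirole for 30 min at room temperature, in the presence of 0.1 mM Ro20-1724.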

Assay [18] is described as follows: cAMP Responsive Elements (CRE) small molecule agonists, cell-based qHTS assay (AID 1963590). Put shortly:
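Quantitative HTS for CRE agonists: HEK 293T CRE-bla cells, overnight plating, 3 h compound incubation at 37 C/5% CO2, then 2 h room-temperature LiveBLAzer B/G FRET substrate loading.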

Assay [19] concerns the target Beta-2 adrenergic receptor (Homo sapiens) (UniProt P07550). Description: Adrenergic beta2 receptor (ADRB2) small molecule agonists, cell-based qHTS assay (AID 1963593).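 Further: CHO cells stably overexpressing human ADRB2.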 Put shortly: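 CHO cells stably over-expressing ADRB2 were plated overnight at 37C, then dosed with compounds plus a stimulation mix containing 100uM IBMX and 25uM Ro-20-1724 for 0.5hr at room temperature. cAMP was measured by HTRF competition, 1hr.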

Chain of Muscarinic acetylcholine receptor M1 (Homo sapiens) (P11229 whole entry, looked up): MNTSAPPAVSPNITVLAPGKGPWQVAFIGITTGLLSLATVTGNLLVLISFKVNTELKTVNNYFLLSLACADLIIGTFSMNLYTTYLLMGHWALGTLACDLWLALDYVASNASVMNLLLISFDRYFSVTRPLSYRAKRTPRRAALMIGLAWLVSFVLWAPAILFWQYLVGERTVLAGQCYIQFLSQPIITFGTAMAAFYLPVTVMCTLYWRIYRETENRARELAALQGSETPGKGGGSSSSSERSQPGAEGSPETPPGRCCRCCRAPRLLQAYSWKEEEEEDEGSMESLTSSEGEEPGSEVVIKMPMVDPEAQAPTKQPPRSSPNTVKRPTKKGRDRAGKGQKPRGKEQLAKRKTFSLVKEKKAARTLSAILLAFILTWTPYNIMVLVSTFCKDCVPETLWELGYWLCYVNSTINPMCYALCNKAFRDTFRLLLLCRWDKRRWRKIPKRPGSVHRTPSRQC
Chain of KiSS-1 receptor (Homo sapiens) (Q969F8 whole entry, looked up): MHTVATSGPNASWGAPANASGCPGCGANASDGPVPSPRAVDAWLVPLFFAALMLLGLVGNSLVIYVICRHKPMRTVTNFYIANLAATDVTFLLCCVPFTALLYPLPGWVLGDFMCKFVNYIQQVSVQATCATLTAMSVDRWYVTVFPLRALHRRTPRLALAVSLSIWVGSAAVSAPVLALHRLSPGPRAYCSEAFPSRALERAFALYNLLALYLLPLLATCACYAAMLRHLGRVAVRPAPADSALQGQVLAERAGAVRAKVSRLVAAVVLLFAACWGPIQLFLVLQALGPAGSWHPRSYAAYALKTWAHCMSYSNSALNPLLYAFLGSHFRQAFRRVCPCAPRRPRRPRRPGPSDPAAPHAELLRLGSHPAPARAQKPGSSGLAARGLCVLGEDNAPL
Chain of Beta-2 adrenergic receptor (Homo sapiens) (P07550 whole entry, looked up): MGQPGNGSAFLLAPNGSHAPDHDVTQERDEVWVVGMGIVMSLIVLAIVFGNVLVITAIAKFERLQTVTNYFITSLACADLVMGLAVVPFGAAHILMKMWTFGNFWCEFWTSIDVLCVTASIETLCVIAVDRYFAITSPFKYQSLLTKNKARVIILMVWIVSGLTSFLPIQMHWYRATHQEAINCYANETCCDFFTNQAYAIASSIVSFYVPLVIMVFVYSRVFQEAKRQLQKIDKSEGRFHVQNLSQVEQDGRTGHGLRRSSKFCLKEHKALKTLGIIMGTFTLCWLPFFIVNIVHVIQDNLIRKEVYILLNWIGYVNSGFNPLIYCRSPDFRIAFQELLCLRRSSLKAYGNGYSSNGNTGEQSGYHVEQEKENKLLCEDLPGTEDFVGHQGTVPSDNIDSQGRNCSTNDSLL
Chain of D(2) dopamine receptor (Homo sapiens) (P14416 whole entry, looked up): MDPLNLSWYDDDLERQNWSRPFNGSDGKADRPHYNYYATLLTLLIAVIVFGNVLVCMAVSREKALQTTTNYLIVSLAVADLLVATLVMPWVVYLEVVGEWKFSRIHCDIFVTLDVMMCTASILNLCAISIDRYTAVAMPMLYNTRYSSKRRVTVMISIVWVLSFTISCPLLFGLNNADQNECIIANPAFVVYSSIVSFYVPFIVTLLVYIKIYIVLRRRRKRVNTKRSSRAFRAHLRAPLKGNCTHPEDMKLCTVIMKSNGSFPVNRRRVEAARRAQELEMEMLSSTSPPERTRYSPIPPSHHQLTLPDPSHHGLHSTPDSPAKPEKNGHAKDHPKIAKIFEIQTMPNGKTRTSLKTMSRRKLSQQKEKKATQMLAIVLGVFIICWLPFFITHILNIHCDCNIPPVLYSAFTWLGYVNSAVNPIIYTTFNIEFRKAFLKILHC
Chain of Gonadotropin-releasing hormone receptor (Homo sapiens) (P30968 whole entry, looked up): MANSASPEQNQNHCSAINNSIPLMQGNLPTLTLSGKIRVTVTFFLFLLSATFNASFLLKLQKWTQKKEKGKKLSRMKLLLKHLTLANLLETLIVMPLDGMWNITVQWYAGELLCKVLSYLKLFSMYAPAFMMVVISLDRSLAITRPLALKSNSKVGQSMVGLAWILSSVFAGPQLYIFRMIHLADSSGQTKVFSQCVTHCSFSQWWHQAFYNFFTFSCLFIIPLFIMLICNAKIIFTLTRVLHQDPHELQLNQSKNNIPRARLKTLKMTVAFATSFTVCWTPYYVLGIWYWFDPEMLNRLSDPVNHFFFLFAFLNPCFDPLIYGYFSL
Chain of 5-hydroxytryptamine receptor 2A (Homo sapiens) (P28223 whole entry, looked up): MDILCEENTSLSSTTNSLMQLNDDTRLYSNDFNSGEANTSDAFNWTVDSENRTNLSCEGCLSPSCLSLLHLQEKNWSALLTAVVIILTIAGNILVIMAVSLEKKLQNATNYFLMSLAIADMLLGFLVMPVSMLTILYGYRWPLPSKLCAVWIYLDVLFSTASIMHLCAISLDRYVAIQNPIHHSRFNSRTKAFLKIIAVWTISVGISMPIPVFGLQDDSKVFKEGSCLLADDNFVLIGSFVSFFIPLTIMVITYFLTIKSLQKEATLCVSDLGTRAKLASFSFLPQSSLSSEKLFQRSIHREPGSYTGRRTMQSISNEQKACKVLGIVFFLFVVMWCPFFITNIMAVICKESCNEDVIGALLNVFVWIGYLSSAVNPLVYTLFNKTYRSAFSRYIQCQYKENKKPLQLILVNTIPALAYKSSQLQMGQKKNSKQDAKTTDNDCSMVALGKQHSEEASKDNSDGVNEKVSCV

For the compound `CCOC(=O)CC#N`, the Potency result in assay [1], in [2], in assay [3], in [6], in [7] and in [8] was “inactive” in each case. In addition, the Potency entry in [9], in assay [10], in assay [11], in assay [12], in assay [13] and in [14] was “inactive” in each case. For the same compound, the Potency result in assay [15], in assay [16] and in [17] was “inactive” in each case. The outcome in assay [4] and in [5] was inactive.
In the case of `O=C1C(=O)c2ccccc2C(O)=C1C1CCC(c2ccc(Cl)cc2)CC1` (stereo unspecified), the Potency entry in assay [1], in assay [3], in assay [6], in assay [7], in assay [8] and in assay [9] was “inactive” throughout. Further, the Potency entry in assay [10], in assay [11], in [12], in assay [13], in assay [14] and in [15] was “inactive” throughout. In addition, the Potency result in [16] and in [17] was “inactive” throughout. The Potency in assay [2] was 13.3 µM (active). Also, the result in assay [4] and in assay [5] was inactive.
For `CC(CC(C)(C)C)CC(C)(C)CC(C)(C)C` (stereo unspecified), the Potency result in assay [1], in assay [2], in assay [3], in assay [6], in assay [7] and in assay [8] was “inactive” each time. In addition, the Potency result in assay [9], in assay [10], in [11], in assay [12], in assay [13] and in [18] was “inactive” in each case. Further, the Potency result in [14], in assay [15], in assay [16] and in [17] was “inactive” throughout. The result in assay [4] and in assay [5] was inactive.
On to `CCC1CCC(CCC(=O)O)C1` (stereo unspecified), for which the Potency entry in assay [1], in assay [2], in [3], in assay [6], in assay [7] and in [8] was “inactive” throughout. The Potency result in [9], in [10], in [11], in assay [12], in [13] and in [14] was “inactive” throughout. Also, the Potency result in [15], in assay [16] and in assay [17] was “inactive” each time. In addition, the result in assay [4] and in [5] was inactive.
Regarding `Cc1cccc(N(C)C(=S)Oc2ccc3c(c2)CCC3)c1`, the Potency result in assay [1], in assay [2], in assay [3], in assay [6], in assay [7] and in [8] was “inactive” in each case. Moreover, the Potency result in [9], in [10], in [12], in assay [13], in assay [18] and in assay [15] was “inactive” in each case. Further, the Potency result in assay [19] and in [16] was “inactive” in each case. For the same compound, the outcome in [4] and in [5] was inactive. The Potency in [11] is 1.3 µM (active).
Regarding `CCCS(=O)c1ccc2nc(NC(=O)OC)[nH]c2c1` (stereo unspecified), the Potency entry in assay [1], in assay [2], in assay [3], in assay [6], in [7] and in assay [8] was “inactive” in each case. Also, the Potency result in assay [9], in assay [10], in [11], in [12], in assay [13] and in assay [15] was “inactive” in each case. Moreover, the Potency entry in [19] and in [17] was “inactive” in each case. The result in assay [4] and in [5] was inactive.
For the compound `CC(C)=CCC/C(C)=C/CC/C(C)=C/CO`, the Potency result in assay [1], in assay [3], in assay [6], in assay [7], in [8] and in assay [9] was “inactive” in each case. Further, the Potency result in assay [10], in assay [11], in assay [12], in assay [13], in assay [18] and in assay [15] was “inactive” throughout. For the same compound, the Potency result in assay [16] and in assay [17] was “inactive” in each case. Further, in assay [2], the Potency was 68.6 µM (active). Further, the outcome in assay [4] and in assay [5] was inactive.
Turning to `CCCCS`, the Potency entry in assay [1], in assay [2], in assay [3], in [6], in assay [7] and in assay [8] was “inactive” each time. For the same compound, the Potency entry in [9], in assay [10], in assay [11], in [12], in [13] and in assay [18] was “inactive” each time. Besides, the Potency entry in [14], in [16] and in assay [17] was “inactive” throughout. In addition, the outcome in [4] and in assay [5] was inactive.
